Assay outcomes deposited in PubChem BioAssay by several laboratories.
NLRP3 yeast inh: inhibitors of NALP3 inflammasome in yeast | Yeast reconstituted NLRP3/ASC/caspase-1, beta-gal luminescence, 24 h | 330,000 compounds, 0.39% hits | inhibition, % at 10 µM | AID 2825;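 active means inhibition of 50% or more; inactive means inhibition below 50%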;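 further: plate controls were induced DMSO wells for no effect and uninduced yeast grown without galactose for full effect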
PolyA inhibitor: blocks polyadenylation in yeast reporter cells; 300,000 compounds, 0.02% hits; S. cerevisiae SKY197-pL101 polyadenylation reporter, beta-gal luminescence; efflux-impaired pdr1/pdr3 knockout yeast; score 100 = 6 SD above DMSO; activity score, % at 12 µM;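 active means lowest replicate activity score at least 50, where 100 means six control SD above control mean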;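 further: yeast exposed to compound for 9 h at 30 °C; higher score means more reporter readthrough which indicates perturbed polyadenylation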
NALP1 inh: NALP1 inhibition; inhibition, % at 10 µM; 280,000 compounds, 0.61% hits; S. cerevisiae NALP1/ASC/caspase-1 growth, X-gal OD620, 72 h; in the data active means inhibition mostly above about 24%, no sharp cut-off; inactive means mostly below about 32%
SUMO Mot1 rescue: blocks SUMOylation pathway, rescuing yeast Mot1-301 growth. S. cerevisiae Mot1-301 growth rescue, ATP luminescence, 38.5C; percent above DMSO median, 100 means doubled. growth rescue, % at 18.8 µM. 320,000 compounds, 1% hits;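 active means every valid replicate shows activation above 250% relative to neutral control wells; inactive means the rest, any valid replicate at or below 250%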;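 further: OY570 slx delta 5 strain wells were the positive control but not used for scaling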
NALP3 confirm: NALP3 inhibition confirmation in yeast; 1,300 compounds, 81% hits; shares compounds with NLRP3 yeast inh; yeast expressing human NALP3, luminescence; inhibition, % at 10 µM; in the data active means inhibition above about 48%
Casp1-ASC yeast: counter-screen for NALP3 inhibitors: yeast caspase-1-ASC; shares compounds with NLRP3 yeast inh; inhibition, % at 10 µM; 1,000 compounds, 66% hits; yeast expressing Caspase-1-ASC, luminescence counter screen
NALP3 retest: yeast NALP3 inhibition, confirmed on retest. shares compounds with NLRP3 yeast inh. yeast expressing human NALP3, luminescence read-out. inhibition, % at 10 µM. 1,000 compounds, 53% hits. AID 488794
Active calls of the source: *; i = inactive; ? = inconclusive; . = not tested or not shown. The list is not random: actives were taken first. Their share in the collection is about 1.8%. Unless noted, no stated cut-off is given here; in the data, active means inhibition above about 50%; inactive means the rest.

SMILES	NLRP3 yeast inh	PolyA inhibitor	NALP1 inh	SUMO Mot1 rescue	NALP3 confirm	Casp1-ASC yeast	NALP3 retest
Cc1ccc(NC(=O)c2scc3c2CCCC3)cc1	25	-42	36	3	.	.	.
Cc1cc(C2=NNC(=NC3CC3)SC2)c(C)n1-c1ccccc1	.	-17	18	.	.	.	.
CCN1CCCC1CN(Cc1cc2ccc(C)cc2[nH]c1=O)C(=S)Nc1ccccc1OC (stereo unspecified)	7	2	27	81	.	.	.
Nc1nc2sc3c(c2c(=O)s1)CCCC3	71*	-74	3	41	83*	70*	80*
Cc1cccc(C)c1NC(=O)Cn1c(=O)c(N2CCCCC2)c(N)n(C)c1=O	16	.	.	-9	.	.	.
CCC(C)NCCCCOc1ccc(Br)cc1 (stereo unspecified)	10	23	43	33	.	.	.
Cc1c(CC(=O)O)c(=O)oc2c(C)c3occ(-c4ccccc4)c3cc12	8	8	3	10	.	.	.
Cn1c(=O)c(C(=O)NNC(=O)c2ccccc2Cl)c(O)c2ccccc21	66*	88*	1	82	80*	54*	61*
Cc1cccc(OCc2nc3ccccc3n2C)c1	54*	-8	5	-25	72*	55*	41
FC(F)(F)c1cccc(-c2nc3nc(Cl)c(Cl)nc3[nH]2)c1	61*	-1	37	-3	97*	42	45
CC(=O)Nc1ccc(-c2cn3cc(C)ccc3n2)cc1	1	23	27	0	.	.	.
CCCCOc1ccc(CSCCN)cc1Cl	67*	-79	7	-9	76*	.	.
CC(=O)Nc1nc2c(c3c1c(=O)oc1ccccc13)CCCCC2	20	-11	-8	-6	.	.	.
Cc1nn(-c2c(Cl)cc(Cl)cc2Cl)c(=O)c2ccccc12	63*	-26	20	24	73*	59*	53*
COc1ccc(OCC2CNC(=O)O2)cc1 (stereo unspecified)	4	25	8	-3	.	.	.
CCCCCOc1ccc(Cl)cc1CN1CCOCC1	29	-7	-13	137	.	.	.
Cn1c(/C=C/N(Cc2ccccc2)c2ccccc2)c([N+](=O)[O-])c(=O)n(C)c1=O	-117	0	-25	-13	-22	.	.
CC(C)Cc1nc(SCc2cccnc2)c2c(=O)n(C)c(=O)n(C)c2n1	60*	26	-11	-15	64*	57*	42
CC(C)c1ccc(N2C(=O)CC(Sc3nc4ccccc4o3)C2=O)cc1 (stereo unspecified)	33	16	8	30	.	.	.
CC(Oc1ccccc1)C(=O)Nc1cc(Cl)ccc1-n1cncn1 (stereo unspecified)	57*	2	.	-4	59*	52*	46
Cc1ccc(-c2c[n+](CC(=O)Nc3nc(-c4ccccc4)cs3)c3n2CCC3)cc1	1	-14	.	-34	.	.	.
Cc1cc(Nc2ccccc2)nc2cc(O)ccc12	70*	-18	52*	-16	82*	91*	60*
O=C(Nc1ccc2oc(-c3ccncc3)nc2c1)c1cccs1	59*	6	7	20	84*	66*	66*
COc1ccccc1CNC(=S)Nc1cc(C)ccc1C	9	-27	10	5	.	.	.
O=C(Nc1cccnc1)c1cc(-c2ccccc2)on1	50*	1	-102	7	40	.	.
SMILES	NLRP3 yeast inh	PolyA inhibitor	NALP1 inh	SUMO Mot1 rescue	NALP3 confirm	Casp1-ASC yeast	NALP3 retest
CCOc1nc(S(=O)(=O)c2ccc(C)cc2)c(Cl)s1	-107	-14	-19	-10	-12	.	.
Cc1cc(C)n2ncc(-c3cccc(Br)c3)c2n1	51*	2	5	5	62*	31	24
O=C(Nc1cccc(S(=O)(=O)N2CCCC2)c1)c1ccc2ccccc2n1	-128	-11	15	-23	-12	.	.
Cc1nc2cc(NC(=O)c3ccc([N+](=O)[O-])s3)ccc2s1	61*	?	13	15	68*	.	.
C/C(CCC12CC3CC(CC(C3)C1)C2)=N\NC(N)=S	58*	-5	6	-29	50*	70*	41
CC(=O)NC(C)C(c1cccs1)N1CCN(c2ccccc2)CC1 (stereo unspecified)	-2	22	6	110	.	.	.
CCC(=O)N1CCN(CCN=CC2=C(O)CC(c3ccc(OC)cc3)CC2=O)CC1 (stereo unspecified)	53*	1	39	-19	35	.	.
O=[N+]([O-])c1ccc(NC(=S)NCCc2ccc(Cl)cc2)cc1	69*	-18	24	-17	68*	93*	94*
